Consider 20 compounds from the supplement of paper PMC8007513.

Structures are written as SMILES. Where a name gives a salt, the structure may show the parent alone. ± gives the standard error. The campaign covered roughly 1,300 compounds. About 75 (6%) showed an effect of 50% or more. The full list was thinned out, with strong results kept by preference.

The test system of the test is Trichoderma virens ATCC 9645. Briefly: growth yield (OD600) relative to untreated control; higher = less growth inhibition. The settings on record: compound concentration: 100 uM. In short, it runs like this:
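A biocide at 200 ng ml^−1 was co-applied to some wells, and library compounds were present in all test wells at 100 μM final. The wells held 100 μl of Trichoderma virens ATCC 9645 spores at 15,000 spores ml^−1 in potato dextrose broth, grown at 30 °C in 96-well plates, with OD600 read at 40 h and 72 h. Results are relative growth against the control without either agent, averaged across duplicate screens.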

In turn, `O=C([O-])c1ccccc1-c1c2cc(Br)c(=O)cc-2oc2[c]([Hg+])c([O-])c(Br)cc12.[Na+].[Na+].[OH-]` [Merbromin] displayed a growth yield (40 h) of 2.54 ± 0.95% and a growth yield (72 h) of 2.2 ± 0.94%.
Consider `C[C@@H]1C[C@@H]([C@H](O)CC2CC(=O)NC(=O)C2)C(=O)[C@@H](C)C1` [Cycloheximide], for which the growth yield runs as follows: (40 h) 46.7 ± 7.3%; (72 h) 75.5 ± 5.5%.
In the same order, the values of `NCC(CC(=O)O)c1ccc(Cl)cc1` (racemic) [Baclofen (R,S)] are 105 ± 4.1% and 105 ± 4.7%.
As for `COc1cccc(C2(O)CCCCC2CN(C)C)c1` (stereo not given) [Tramadol hydrochloride], the growth yield by setting is: (40 h) 101 ± 1.3%; (72 h) 99.8 ± 2.1%.
As to `CNCC(O)c1ccc(O)cc1` (racemic) [(+,-)-Synephrine], the growth yield is, setting by setting: (40 h) 105 ± 4.3%; (72 h) 100 ± 2.3%.
In the case of `O=C(CCCN1CCC(n2c(=O)[nH]c3ccccc32)CC1)c1ccc(F)cc1` [Benperidol], the growth yield reads like this: (40 h) 102 ± 5.2%; (72 h) 99.9 ± 7.2%.
With `C=CCC1(CC(C)C)C(=O)NC(=O)NC1=O` [Butalbital], the growth yield is, setting by setting: (40 h) 98.2%; (72 h) 96.5%.
On to `C#CCN(C)[C@H](C)Cc1ccccc1` [Selegiline hydrochloride], for which the growth yield by setting is: (40 h) 102 ± 1.4%; (72 h) 104 ± 5%.
For the compound `CCCC(C)C1(CC)C(=O)NC(=O)NC1=O` (stereo not given) [Pentobarbital], the growth yield reads like this: (40 h) 101.3 ± 0.95%; (72 h) 102 ± 1.7%.
In the same order, the values of `CC[C@H](C)[C@H]1O[C@]2(C=C[C@@H]1C)C[C@@H]1C[C@@H](C/C=C(\C)[C@@H](O[C@H]3C[C@H](OC)[C@@H](O[C@H]4C[C@H](OC)[C@@H](O)[C@H](C)O4)[C@H](C)O3)[C@@H](C)/C=C/C=C3\CO[C@@H]4[C@H](O)C(C)=C[C@@H](C(=O)O1)[C@]34O)O2.CO[C@H]1C[C@H](O[C@H]2[C@H](C)O[C@@H](O[C@@H]3/C(C)=C/C[C@@H]4C[C@@H](C[C@]5(C=C[C@H](C)[C@@H](C(C)C)O5)O4)OC(=O)[C@@H]4C=C(C)[C@@H](O)[C@H]5OC/C(=C\C=C\[C@@H]3C)[C@]54O)C[C@@H]2OC)O[C@@H](C)[C@@H]1O` [Avermectin B1] are 107 ± 5.6% and 105 ± 2.3%.
With `CCCCCC[C@H]1C(=O)O[C@H](C)[C@H](NC(=O)c2cccc(NC=O)c2O)C(=O)O[C@@H](C)[C@@H]1OC(=O)CC(C)C` [Antimycin A], the growth yield reads like this: (40 h) 27.5 ± 1.1%; (72 h) 49.6 ± 2.6%.
As for `Oc1cc(Cl)ccc1Oc1ccc(Cl)cc1Cl` [Triclosan], the growth yield reads like this: (40 h) 6.99 ± 4.1%; (72 h) 3.25 ± 0.1%.
In the same order, the values of `CCNCC(O)c1cccc(O)c1` (stereo not given) [Etilefrine hydrochloride] are 105 ± 3% and 103.1 ± 0.94%.
As for `NC(=O)OCCCc1ccccc1` [Phenprobamate], the growth yield reads like this: (40 h) 104 ± 6.3%; (72 h) 101 ± 4.6%.
In the same order, the values of `CC(=O)OCC1=C(C(=O)O)N2C(=O)[C@@H](N)[C@H]2SC1` [Cephalosporanic acid, 7-amino] are 105 ± 5.7% and 107 ± 6.2%.
In the case of `C[C@]12C/C(=C/O)C(=O)C[C@@H]1CC[C@@H]1[C@@H]2CC[C@@]2(C)[C@H]1CC[C@]2(C)O` [Oxymetholone], the growth yield is, setting by setting: (40 h) 96.9 ± 9.2%; (72 h) 91.5 ± 4.8%.
Turning to `CC1OC(OC2/C=C/C=C/C=C/C=C/CC/C=C/C=C/[C@H](C)[C@@H](O)[C@@H](C)[C@H](C)OC(=O)CC(O)CC(O)CC(O)CCC(O)C(O)C[C@]3(O)CC(O)C(C(=O)O)C(C2)O3)C(O)C(N)C1O` (stereo not given in full) [Nystatine], the growth yield is, setting by setting: (40 h) 97.4 ± 5.6%; (72 h) 107.3 ± 0.94%.
For the compound `CCC(=O)O[C@@](Cc1ccccc1)(c1ccccc1)[C@@H](C)CN(C)C` [Levopropoxyphene napsylate], the growth yield is 106 ± 2.9% (40 h) and 103 ± 3.4% (72 h).
For the compound `CN[C@@H]1[C@@H](O)[C@@H](O[C@@H]2[C@@H](O)[C@H](O[C@H]3O[C@H](CN)CC[C@H]3N)[C@@H](N)C[C@H]2N)OC[C@]1(C)O.CN[C@@H]1[C@@H](O)[C@@H](O[C@@H]2[C@@H](O)[C@H](O[C@H]3O[C@H]([C@@H](C)N)CC[C@H]3N)[C@@H](N)C[C@H]2N)OC[C@]1(C)O.CN[C@@H]1[C@@H](O)[C@@H](O[C@@H]2[C@@H](O)[C@H](O[C@H]3O[C@H]([C@@H](C)NC)CC[C@H]3N)[C@@H](N)C[C@H]2N)OC[C@]1(C)O` [Gentamicine sulfate], the growth yield runs as follows: (40 h) 101%; (72 h) 97.3%.
For the compound `CCN(CC)C(C)C(=O)c1ccccc1` (stereo not given) [Amfepramone hydrochloride], the growth yield reads like this: (40 h) 102 ± 3%; (72 h) 99 ± 3.1%.
